Screening data from PubChem.
An excerpt weighted towards active compounds, which were near 1.4% of everything screened.
FAS TE block: FAS thioesterase (human) inhibition | hit rate 0.67% among 360,000 | recombinant FAS-TE, OMFH fluorogenic substrate, fluorescence endpoint | inhibition, % at 15 µM;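 active means compounds whose normalised, plate-corrected inhibition of enzyme fluorescence in the single-dose primary screen is 50% or more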;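 further: 0% = DMSO with enzyme and 100% = substrate without enzyme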
Target sequence (P49327 whole entry, looked up): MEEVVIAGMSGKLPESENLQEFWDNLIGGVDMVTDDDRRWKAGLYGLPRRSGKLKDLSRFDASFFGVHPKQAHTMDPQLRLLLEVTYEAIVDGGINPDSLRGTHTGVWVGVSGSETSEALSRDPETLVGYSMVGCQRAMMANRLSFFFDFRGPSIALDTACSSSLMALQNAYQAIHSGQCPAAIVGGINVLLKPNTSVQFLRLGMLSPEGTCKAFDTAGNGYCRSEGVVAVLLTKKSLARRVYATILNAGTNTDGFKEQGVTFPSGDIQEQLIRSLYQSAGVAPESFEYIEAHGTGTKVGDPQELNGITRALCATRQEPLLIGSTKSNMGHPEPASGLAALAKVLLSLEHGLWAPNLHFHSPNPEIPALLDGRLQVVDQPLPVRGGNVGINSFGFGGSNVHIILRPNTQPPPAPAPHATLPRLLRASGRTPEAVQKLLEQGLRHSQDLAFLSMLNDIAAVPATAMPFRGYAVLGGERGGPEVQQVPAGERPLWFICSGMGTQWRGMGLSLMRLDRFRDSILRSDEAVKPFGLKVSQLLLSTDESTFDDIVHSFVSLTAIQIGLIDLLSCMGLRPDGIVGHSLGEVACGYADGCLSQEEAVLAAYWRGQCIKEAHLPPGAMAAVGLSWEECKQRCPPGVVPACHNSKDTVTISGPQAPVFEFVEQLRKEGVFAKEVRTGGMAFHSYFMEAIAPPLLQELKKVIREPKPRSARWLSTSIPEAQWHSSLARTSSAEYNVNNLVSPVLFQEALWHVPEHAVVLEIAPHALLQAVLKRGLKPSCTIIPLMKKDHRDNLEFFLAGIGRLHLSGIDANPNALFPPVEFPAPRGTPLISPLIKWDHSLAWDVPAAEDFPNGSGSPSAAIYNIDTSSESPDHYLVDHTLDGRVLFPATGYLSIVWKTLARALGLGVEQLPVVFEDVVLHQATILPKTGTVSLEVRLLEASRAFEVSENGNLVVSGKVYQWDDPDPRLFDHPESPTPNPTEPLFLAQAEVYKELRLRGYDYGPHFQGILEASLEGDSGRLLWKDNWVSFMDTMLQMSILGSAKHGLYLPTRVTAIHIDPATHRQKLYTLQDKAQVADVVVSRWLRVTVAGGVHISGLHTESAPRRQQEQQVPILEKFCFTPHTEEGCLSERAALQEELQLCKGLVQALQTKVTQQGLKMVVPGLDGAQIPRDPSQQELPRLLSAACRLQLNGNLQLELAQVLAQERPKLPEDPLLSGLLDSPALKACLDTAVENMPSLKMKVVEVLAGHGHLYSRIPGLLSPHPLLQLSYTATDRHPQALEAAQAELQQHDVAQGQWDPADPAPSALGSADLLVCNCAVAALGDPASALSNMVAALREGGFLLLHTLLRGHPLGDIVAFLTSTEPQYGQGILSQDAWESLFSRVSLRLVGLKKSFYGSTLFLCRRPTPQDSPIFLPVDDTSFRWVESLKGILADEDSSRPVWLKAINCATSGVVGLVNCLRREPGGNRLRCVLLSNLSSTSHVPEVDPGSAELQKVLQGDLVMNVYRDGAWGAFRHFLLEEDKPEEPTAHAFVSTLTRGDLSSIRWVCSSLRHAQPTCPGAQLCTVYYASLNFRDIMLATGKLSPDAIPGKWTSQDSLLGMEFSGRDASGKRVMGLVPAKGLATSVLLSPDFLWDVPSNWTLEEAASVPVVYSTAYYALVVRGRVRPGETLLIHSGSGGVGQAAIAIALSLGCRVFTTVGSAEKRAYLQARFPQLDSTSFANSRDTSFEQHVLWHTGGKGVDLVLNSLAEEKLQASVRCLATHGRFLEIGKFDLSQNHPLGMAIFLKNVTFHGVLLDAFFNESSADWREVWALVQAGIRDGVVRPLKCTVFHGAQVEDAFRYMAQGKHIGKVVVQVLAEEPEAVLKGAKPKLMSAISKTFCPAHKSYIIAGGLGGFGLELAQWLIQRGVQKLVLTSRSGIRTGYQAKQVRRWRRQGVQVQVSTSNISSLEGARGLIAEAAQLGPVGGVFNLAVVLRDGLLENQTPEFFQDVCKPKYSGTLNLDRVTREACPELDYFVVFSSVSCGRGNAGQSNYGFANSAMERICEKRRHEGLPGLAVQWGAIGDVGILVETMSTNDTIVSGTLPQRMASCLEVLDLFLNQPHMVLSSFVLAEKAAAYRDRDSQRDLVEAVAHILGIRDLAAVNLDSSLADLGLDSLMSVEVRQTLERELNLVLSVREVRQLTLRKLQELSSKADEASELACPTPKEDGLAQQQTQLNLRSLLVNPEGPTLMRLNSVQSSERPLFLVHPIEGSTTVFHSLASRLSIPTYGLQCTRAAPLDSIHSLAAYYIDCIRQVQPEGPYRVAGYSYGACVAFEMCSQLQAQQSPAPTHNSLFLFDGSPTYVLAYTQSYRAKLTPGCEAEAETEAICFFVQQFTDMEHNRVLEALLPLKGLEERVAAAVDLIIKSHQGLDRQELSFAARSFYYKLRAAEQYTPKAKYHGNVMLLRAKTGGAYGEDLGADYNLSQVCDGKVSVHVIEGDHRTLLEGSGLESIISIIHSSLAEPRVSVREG
NPR2 activator: GC-B (human) receptor activation. P20594. HEK293-GC-B cells, CNP EC30, cGMP TR-FRET; 0% at EC30 CNP, 100% saturating CNP. activation, % at 10 µM. hit rate 0.11% among 370,000;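 active means activation at 10 µM reaching about 35% in either raw or pattern-adjusted values, limit read from the data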
A3G deaminase: inhibitors of human APOBEC3G DNA deaminase; recombinant A3G, ssDNA deamination FAM/TAMRA fluorescence; Q9HC16; inhibition, % at 20 µM; hit rate 0.28% among 330,000;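 active means inhibition of at least 40% at 20 µM, with no more than 30% in the related APOBEC3A deaminase screen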;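 further: plate controls were DMSO wells with A3G for no effect and wells lacking A3G enzyme for full effect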
APOBEC3A inh: inhibitors of human APOBEC3A DNA deaminase; P31941; recombinant A3A, FAM/TAMRA ssDNA deamination fluorescence; inhibition, % at 20 µM; hit rate 0.41% among 330,000;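 active means at least 40% inhibition at 20 µM here, with at most 30% in a related deaminase screen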;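 further: plate controls were A3A with DMSO for no effect and wells lacking A3A enzyme for full effect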
GC-A act: GC-A (human) enzyme activation; activation, % at 10 µM; P16066; HEK293 GC-A cells, cGMP TR-FRET, EC30 ANP; 0% at EC30 ANP, 100% saturating ANP; AID 1671463; hit rate 0.14% among 370,000; in the data active means activation above about 40%
APOBEC3A confirm: APOBEC3A (human) deaminase inhibition, confirmed | shares compounds with APOBEC3A inh | recombinant A3A, ssDNA deaminase UDG fluorescence assay | inhibition, % at 20 µM | hit rate 63% among 1,400 | AID 493151;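 active means inhibition reaching a set limit, 80% of the first screen's cutoff, at 20 µM in any replicate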;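 further: plate controls were DMSO wells with A3A for no effect and wells lacking A3A enzyme for full effect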
UDG A3A counter: UDG inhibition in APOBEC3A counter-screen; shares compounds with APOBEC3A inh; UDG counterscreen, FAM/TAMRA uracil oligo fluorescence; inhibition, % at 20 µM; 1,000 tested, under 10 active; call rule not given here
The depositor's hits bear a star; · = no result given.

SMILES	FAS TE block	NPR2 activator	A3G deaminase	APOBEC3A inh	GC-A act	APOBEC3A confirm	UDG A3A counter
Fc1ccc(Nc2ncnc3sc4c(c23)CCC4)cc1	7	1	-5	61*	-2	0	2
CC(C)Cn1c(-c2nn(C)cc2Cl)n[nH]c1=S	-10	-7	26	-9	3	·	·
CCCCn1c(N)c(N(CCOC)C(=O)c2cc(-c3ccc(OC)c(OC)c3)nc3ccccc23)c(=O)[nH]c1=O	-4	4	9	52*	4	40*	-1
O=[N+]([O-])c1ccc(Cl)c(-c2ccc(/C=N/n3cnnc3)o2)c1	11	-13	-2	6	-7	·	·
CCN1CCN(c2ccc(S(=O)(=O)N3CCCCC3)cc2NC(=O)/C=C/c2ccc(OC(F)F)cc2)CC1	14	-6	12	46*	-3	59*	2
O=C(N/N=C/c1cc([N+](=O)[O-])ccc1O)c1cc(-c2ccccc2)nc2ccccc12	36	-7	-3	2	-4	·	·
O=C(Nc1ccccc1)Nc1cc(OCC(F)(F)F)cc(OCC(F)(F)F)c1	52*	-4	·	·	8	·	·
COc1ccc(CCNC(=O)CN(C2CCCCC2)S(C)(=O)=O)cc1OC	-6	0	25	44*	3	58*	5
O=C(N=C1N(Cc2ccccc2)C[C@]2(C=C3CCCCC3n3c(=O)n(-c4ccccc4)c(=O)n32)N1C(=O)OCc1ccccc1)c1ccccc1 (stereo partly drawn)	·	5	·	·	0	·	·
CCc1ccc(CNCC(=O)N2CCC3(CC2)OCCO3)s1	·	-11	·	·	1	·	·
CN(C)CCN1C(=O)C(=O)/C(=C(/O)c2ccccc2)C1c1ccccc1F (stereo not drawn)	-7	1	-4	72*	4	-5	1
C=CCN1C(=O)C2(NNc3ccccc3O2)c2ccccc21 (stereo not drawn)	2	-7	-6	1	-4	·	·
C[C@H](CO)N1C[C@H](C)[C@@H](CN(C)C(=O)NC2CCCCC2)Oc2c(NC(=O)Nc3ccc(C(F)(F)F)cc3)cccc2C1=O	85*	-13	-5	0	-7	·	·
CCOc1ccc(C=Nn2c(-c3cccc(OC(C)C)c3)n[nH]c2=S)cc1	·	2	·	·	2	·	·
Cn1c(SCC(=O)Nc2ccc3c(c2)oc2ccccc23)nnc1-c1ccccc1	-1	-4	18	46*	-2	60*	3
Cc1ccc(/C=C2\SC(N)=NC2=O)s1	-10	-11	-2	56*	3	-2	-2
O=C(C1CCC1)N1CCN(S(=O)(=O)c2ccc(F)cc2)CC1	-2	0	17	46*	3	-1	·
Cc1nn(-c2ccccc2)c2sc(C(=O)N3CCN(Cc4ccc(F)cc4)CC3)cc12	·	1	·	·	5	·	·
CCn1c(COc2ccc(C)cc2)nnc1SCc1cccc(C(F)(F)F)c1	·	4	·	·	-7	·	·
Cc1cc(C(=O)O[C@H]2CCC[C@@]3(C(=O)N(Cc4ccccc4)c4ccccc43)[C@H]2NC(=O)CCc2ccccc2)no1	·	2	·	·	-5	·	·
COc1cccc(N2CCN(CC(=O)NC(=O)NCc3ccco3)CC2)c1	-2	-5	25	47*	-2	27*	-4
Cc1ccc(-c2cc(-c3nnc(SCC(=O)Nc4ccc(OCc5ccccc5)cc4)n3N)[nH]n2)cc1	·	-5	·	·	-1	·	·
Cc1ccc(N2C(=O)C3CCCN3C2=S)c(C)c1 (stereo not drawn)	-7	1	-2	0	-1	·	·
COC(=O)C(c1ccccc1)C(C(=O)OC)c1ccccc1 (stereo not drawn)	-4	1	-10	-5	1	·	·
COc1ccccc1-c1cccc2c3c([nH]c12)[C@@H]1C[C@H]2[C@@H](CN1CC3)[C@H](C)ON2C	·	6	·	·	0	·	·
SMILES	FAS TE block	NPR2 activator	A3G deaminase	APOBEC3A inh	GC-A act	APOBEC3A confirm	UDG A3A counter
CC(=O)Nc1ccc(C(=O)NC2CCSc3ccccc32)cc1 (stereo not drawn)	-4	4	4	45*	2	-1	·
CCOC(=O)CC1(C)OCC(C[N+]2(C)CCCCC2)O1 (stereo not drawn)	-9	3	16	78*	0	81*	-3
Cc1cc(C)cc(NC(=O)C2CCCN2C(=O)Oc2ccccc2)c1 (stereo not drawn)	0	5	-3	3	-1	·	·
O=C(O)COc1ccc(/C=N/NC(=O)C2CCCN2S(=O)(=O)c2ccc(Cl)cc2)cc1 (stereo not drawn)	-4	-3	4	51*	3	13	·
O=C(CCNS(=O)(=O)c1ccc2nsnc2c1)N1CCN(c2ccncc2)CC1	-8	5	-5	64*	2	-5	-2
C[C@H]1COC2=C1C(=O)C(=O)c1c2ccc2c1CCCC2(C)C	36	·	·	·	·	·	·
COc1ccc2c(C)c(Cl)c(=O)oc2c1	3	0	-2	0	0	·	·
C[C@@H]1CN([C@H](C)CO)C(=O)c2cc(NC(=O)Nc3ccccc3)ccc2O[C@@H](C)CCCCO[C@H]1CN(C)S(=O)(=O)c1ccc(F)cc1	·	-1	·	·	-1	·	·
CCN1C(=NCCc2ccccn2)N[C@@H](c2cccc(F)c2)C(C(=O)OC)=C1C	-10	-12	5	48*	-13	63*	-2
COC(=O)CC[C@@H](/C=C/C(=O)OC(C)(C)C)Sc1ccc(C(C)(C)C)cc1	·	3	·	·	0	·	·
CCc1ccc(/C=C/c2c[nH]c3ccccc23)[n+](CC)c1	-6	-9	20	65*	-6	69*	0
COc1ccc(CCCC(=O)Nc2cc(C)ccc2OC)cc1	5	3	11	60*	-2	28	·
COCCN(C(=O)c1cc(-c2ccco2)nc2ccccc12)c1c(N)n(Cc2ccccc2)c(=O)[nH]c1=O	-1	5	25	46*	0	32*	-4
CCN1CCN(c2ccc(S(=O)(=O)N3CCOCC3)cc2NC(=O)C(C)Oc2ccc(Cl)cc2)CC1 (stereo not drawn)	6	3	11	56*	2	44*	2
N#Cc1cc(Cl)c(N2CCOCC2)cc1C#N	38	1	1	-2	2	·	·
CCn1c(SCC(=O)N2CCc3ccccc32)nnc1-c1ccncc1	-10	-4	20	49*	0	27	·
C#CCN1CC(N(C)CCOC(=O)CCCc2ccccc2)CS1(=O)=O (stereo not drawn)	·	-3	·	·	0	·	·
